The results in this text go back to PubChem BioAssay AID492956 (The Scripps Research Institute Molecular Screening Center, 2010).

The structures appear in SMILES notation. Among all 340,000 compounds or so, about 3,300 (0.97%) were called active. This is one part of a sample in which actives are shown more often than they occur. Values without a mark were called inactive.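 How the source made its calls: active means inhibition above the mean over all tested compounds plus 3 SD (cut at about 30% in these data); inactive means the rest.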

The experiment concerns the target Platelet-activating factor acetylhydrolase 2, cytoplasmic (Homo sapiens) (UniProt Q99487). Briefly: PAFAH2 enzyme inhibitors, primary screen, biochemical, fluorescence polarization, human (AID 492956).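 Further: inhibitors block probe labeling of enzyme so polarization drops; 0% = enzyme with DMSO and 100% = wells lacking PAFAH2 protein.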 Conditions: recombinant PAFAH2, FP-rhodamine activity probe, at 3.39 µM, hits give high values.
With `CC(=O)NS(=O)(=O)c1ccccc1`, the inhibition was -3.11%.

In the case of `Clc1ccc(C2[C@H]3CN(CC4CCCCC4)[C@H](c4ccccc4)C34CC2(c2cccnc2)C4)cn1` (stereo partly drawn), the inhibition is -11.3%.

With `Cc1ccc(Cl)cc1NC(=O)COC(=O)C1CCCCC1`, the inhibition was 37.4% (active).

For the molecule `CC(=O)Nc1ccc(NC(=O)COC(=O)c2ccccc2C(=O)c2ccccc2)cc1`, the inhibition is 32.1% (active).

As to `CCCOc1ccc(NC(=O)CC2C(=O)N(C)C(=S)N2Cc2ccc3c(c2)OCO3)cc1` (stereo not drawn), the inhibition was -2.75%.

For the molecule `COc1ccc(C(=O)OCC(=O)Nc2cccc(C(C)=O)c2)cc1OC`, the inhibition is 81.3% (active).

As for `O=C(O)C(c1ccccc1)N1C(=O)/C(=C\c2ccc(-c3cccc(Cl)c3)o2)SC1=S` (stereo not drawn), the inhibition is 40.3% (active).

For the molecule `O=C(Nc1nc(-c2ccco2)c(-c2ccco2)s1)c1ccco1`, the inhibition is 22.9%.

`COCc1c(C(=O)OCC(=O)Nc2ccc(OC(F)F)cc2)oc2ccccc12`: the inhibition is 30.5% (active).

As to `COc1cccc(NC(=O)COC(=O)c2ccc3ccccc3n2)c1`, the inhibition is -5.69%.

In the case of `Cc1ccc(S(=O)(=O)N(Cc2cc3ccccc3[nH]c2=O)CC2CCCO2)cc1` (stereo not drawn), the inhibition is 4.81%.

As for `CCC1(C)N(O)C(C)(C)C(c2ccc(OC)cc2)=[N+]1[O-]` (stereo not drawn), the inhibition was 2.06%.

Consider `COc1ccc(NC(=O)CCCC(=O)c2ccccc2)cc1`, for which the inhibition was -4.3%.

As to `O=C(/C=C/c1ccccc1[N+](=O)[O-])OCC(=O)N1CCCC1`, the inhibition is 7.52%.

With `CCCCNS(=O)(=O)c1ccc2nc(SCC(=O)Nc3cc(C)cc(C)c3)[nH]c2c1`, the inhibition was -16.9%.

Take `COc1ccc(C(=O)Nc2cccc(/C=C(/CCC(=O)O)c3nc4ccccc4s3)c2)cc1`: the inhibition was -4.68%.

Turning to `COc1ccc(NS(=O)(=O)c2ccc(O)c(C(=O)OCC(=O)NC3CCCCC3)c2)cc1`, the inhibition is 41% (active).

For `COCCNC(=O)/C(C#N)=C/c1nc(N(C)C)n(-c2ccc(F)cc2)c1Cl`, the inhibition is 1.81%.

Regarding `CCCC(CCC(=O)OC)(C(=O)OCC)c1csc(N)n1` (stereo not drawn), the inhibition is 3.59%.

In the case of `COc1cc2c(cc1NC(=O)COC(=O)/C=C/c1ccccc1)oc1ccccc12`, the inhibition is 1.23%.

Regarding `COc1ccc(Cl)cc1C(=O)OCC(=O)NCc1cccs1`, the inhibition is 1.83%.

With `CCOc1ccc(OCC)c(NC(=O)C(NS(=O)(=O)c2ccc3c(c2)oc(=O)n3C)C(C)C)c1` (stereo not drawn), the inhibition was -6.23%.

In the case of `COc1ccc(NS(=O)(=O)c2cc(NC(=O)C3CCCCC3)ccc2N2CCOCC2)cc1`, the inhibition was 0.82%.

Regarding `Nn1c(SCC(=O)NC2CCCC2)nnc1-c1ccccc1F`, the inhibition is 3.8%.

As to `O=c1ccc2c(-c3ccccc3S(=O)(=O)O)c3ccc(O)c(O)c3oc-2c1O`, the inhibition was 74.3% (active).

Consider `COc1ccc(NC(=O)COC(=O)c2ccc(NS(=O)(=O)/C=C/c3ccccc3)cc2)cc1`, for which the inhibition is 75.8% (active).

Consider `Cc1cccc(C2C3=C(CCCC3=O)N=C3c4ccccc4C(=O)C32)c1` (stereo not drawn), for which the inhibition is 9.45%.

With `COc1ccc(C(=O)NCC2CCCCC2)cc1S(=O)(=O)N1CCCC1`, the inhibition is 3.82%.

On to `O=C(COC(=O)CCOc1ccccc1)Nc1cc(S(=O)(=O)N2CCCCC2)ccc1Cl`, for which the inhibition is -0.76%.

On to `O=C(Oc1cccc(NC2=NS(=O)(=O)c3ccccc32)c1)c1ccncc1`, for which the inhibition was -0.09%.

In the case of `Cc1cc(C(=O)COC(=O)C2CC2)c(C)n1-c1ccc(F)cc1`, the inhibition is 44.5% (active).

For `O=C1/C(=C/c2cccs2)CCC1C1CCCC1` (stereo not drawn), the inhibition is 5.54%.

In the case of `COC(=O)c1cc(NC(=O)Cc2ccccc2[N+](=O)[O-])ccc1Cl`, the inhibition is 0.54%.

In the case of `COc1ccc(S(=O)(=O)N2CN(CCc3ccc(OC)c(OC)c3)c3nc4ccccc4nc32)cc1`, the inhibition was 8.38%.

Turning to `O=C(COC(=O)c1cccc(Cl)c1)NC(=O)NCc1ccccc1`, the inhibition is 1.23%.

For `COc1ccc(CCn2ccc(O)c(Cc3ccc(Cl)cc3Cl)c2=O)cc1OC`, the inhibition was -2.38%.

Turning to `Cc1cc(F)ccc1NC(=O)C(C)n1c2ccccc2c2nc(=O)cc(C)n21` (stereo not drawn), the inhibition is -0.36%.

In the case of `Clc1ccccc1CSc1nnc(-c2ccco2)c(-c2ccco2)n1`, the inhibition is 62.2% (active).

For the molecule `O=S(=O)(NCc1ccccc1Br)c1ccccc1Br`, the inhibition was 3.56%.

On to `COc1cc(C(=O)OCC(=O)NC23CC4CC(CC(C4)C2)C3)cc(OC)c1OC`, for which the inhibition was 77.8% (active).

Turning to `CN(Cc1ccccc1)C(=O)C(=O)c1cn(CC(=O)N2CCCC2)c2ccccc12`, the inhibition is 5.94%.

On to `Cc1cccc(C(=O)OCC(=O)NCC(C)C)c1O`, for which the inhibition was 3.36%.

For `CC(C)(C)OC(=O)C[C@@H]1C/C=C\C[C@H](CC(=O)N[C@@H](CO)Cc2ccccc2)C(=O)N[C@H](Cc2ccccc2)COC1=O`, the inhibition was -5.38%.

`CCc1ccc(C(=O)OCC(=O)NCC(F)(F)F)cc1`: the inhibition is 73.5% (active).

Regarding `COc1ccc(S(=O)(=O)N2CCOCC2)cc1NC(=O)Cc1coc2cc(C)ccc12`, the inhibition was 39.9% (active).

Regarding `O=C(Nc1cc(S(=O)(=O)Nc2ccc(Cl)cc2)ccc1O)c1ccc(F)cc1F`, the inhibition was 61.9% (active).

As to `Cc1ccc2nc(COc3ccc(N(C)S(=O)(=O)c4ccccc4)cc3)cc(=O)n2c1`, the inhibition is 8.78%.

`O=C(COC(=O)c1ccc(F)cc1)NCCCc1ccccc1`: the inhibition was 21.2%.

In the case of `Cc1ccc(CNC(=O)COC(=O)C2CCC2)cc1`, the inhibition is 3.66%.

Turning to `Cc1ccc(/C=C/C(=O)OCC(=O)NCc2ccc(Cl)cc2)o1`, the inhibition was 53% (active).

`Cc1cn(C2CC(O)C(CO)O2)c(=O)n(CCCc2ccccc2)c1=O` (stereo not drawn): the inhibition was -0.23%.

`Cc1noc(C)c1C(=O)NC(C)c1ccc2c(c1)OCO2` (stereo not drawn): the inhibition is -1.75%.

For `O=C(COC(=O)c1ccccc1Cl)NC1CCCCCCC1`, the inhibition was 68.9% (active).

Regarding `CCN(CC)CCCN1C(=O)C(=O)/C(=C(/O)c2c(C)nc3ccccn23)C1c1ccc(C)o1` (stereo not drawn), the inhibition is -8%.

For `COc1ccc(C(=O)COC(=O)c2nn(C)c(=O)c3ccccc23)c(OC)c1`, the inhibition was 1.19%.

For `S=c1[nH]nc(/C=C/c2ccccc2)o1`, the inhibition is -11.5%.

For `CN=C(Nc1cccc(S(=O)(=O)N2CCOCC2)c1)c1ccccc1`, the inhibition was 0.65%.

As to `O=C(Nc1ccc(Br)cc1)c1cccc(NC(=O)C2C3CC4OC(=O)C2C4C3)c1` (stereo not drawn), the inhibition was -8.44%.

For `COCCNC(=O)CN1C(=O)CSc2ncccc21`, the inhibition was 3.18%.

Consider `COc1ccc(C(=O)OCC(=O)NCC2CCCCC2)cc1S(=O)(=O)N1CCCc2ccccc21`, for which the inhibition was 74.5% (active).

On to `COc1nc(N=C(N)N)nc2c(C)cccc12`, for which the inhibition is 6.78%.

`Cc1ccc(/C=N/NC(=O)Cn2ccc(C(F)(F)F)n2)o1`: the inhibition was -1.08%.

For the molecule `COc1cc(OC)cc(C(=O)NC(=S)N2CCN(c3ccc(C(F)(F)F)cc3[N+](=O)[O-])CC2)c1`, the inhibition is 7.31%.

`C/C=C/C(=O)OCc1csc(CC(=O)Nc2ccccc2C)n1`: the inhibition was 2.3%.

For `CC(=O)NC(CC(=O)Nc1nccs1)c1ccccc1` (stereo not drawn), the inhibition was 0.3%.

Consider `COc1ccc(CNC(=O)COC(=O)c2sccc2C)cc1OC`, for which the inhibition was 5.02%.

As for `COc1cc(/C=C/C(=O)OCC(=O)Nc2cccc(Oc3ccccc3)c2)ccc1O`, the inhibition is 64.5% (active).

Turning to `CC(=O)Cn1cnc2c(cnn2-c2ccccc2)c1=O`, the inhibition was -0.98%.

Regarding `CCc1cccc(C)c1NC(=O)COC(=O)CNC(=O)c1cccs1`, the inhibition was 5.02%.

As for `COc1ccc(S(=O)(=O)NCC(=O)NCc2cc(=O)n(C)c(=O)n2C)cc1F`, the inhibition was -4.5%.

Consider `CN(C)C(CNC(=O)CCCOc1ccccc1)c1ccco1` (stereo not drawn), for which the inhibition is 1.39%.

Take `O=C(/C=C/c1ccc([N+](=O)[O-])o1)NNC(=O)c1ccc(F)cc1`: the inhibition was 39.5% (active).

Consider `Nc1ccc(C(=O)OCC(=O)NC2CCS(=O)(=O)C2)cc1[N+](=O)[O-]` (stereo not drawn), for which the inhibition was 0.87%.

In the case of `Cc1cc(C(=O)N/N=C/c2ccc(O)c([N+](=O)[O-])c2)c(C)n1-c1ccc(F)cc1`, the inhibition was 15.3%.

Turning to `Cc1nc(N)nc(Cl)c1CCC1OCCO1`, the inhibition was -3.02%.

For the molecule `CCN(CC(=O)NCc1ccc(Cl)cc1)C(=O)c1c(C)noc1C`, the inhibition is -0.36%.

In the case of `COc1cc(NC(=O)COC(=O)c2ccc([N+](=O)[O-])s2)cc(OC)c1OC`, the inhibition was 36.9% (active).

For `C=C1c2cccc(OC)c2O[C@H](C(=O)OCC)[C@@H]1CCCCCC`, the inhibition was 2.29%.

With `O=S1(=O)C=C(SCCN2CCCC2)c2ccccc21`, the inhibition is 6.55%.

As for `O=C(O)c1ccc(NS(=O)(=O)c2ccc3c(c2)C(=O)c2cc(S(=O)(=O)Nc4ccc(C(=O)O)cc4)ccc2-3)cc1`, the inhibition is 4.82%.

Regarding `CCCCNC(=O)N(O)C1N(/N=C/c2ccccc2O)C(=S)SC1(C)C` (stereo not drawn), the inhibition is 12%.

Consider `CCn1c(N)c(Br)c(=O)[nH]c1=O`, for which the inhibition is -4.56%.

Take `O=C(NCCS(=O)(=O)N1CCN(c2ccccc2F)CC1)c1ccc(Br)o1`: the inhibition is -0.55%.

`CCn1c(Cc2ccc(OC)cc2)nnc1SCC(=O)Nc1ccc(N2CCOCC2)cc1`: the inhibition is -3.23%.

Turning to `O=C(c1cccnc1)N(Cc1ccccc1)C(=O)c1cccnc1`, the inhibition is 3.92%.

As to `O=C(Nc1ccc(Cl)cc1)C1c2cccc[n+]2CC(=O)N1Cc1ccc2c(c1)OCO2` (stereo not drawn), the inhibition is 43.6% (active).

Turning to `CC(=O)Nc1cccc(C(=O)OCC(=O)Nc2nnc(-c3ccccc3)o2)c1`, the inhibition was 4.32%.

On to `CCN(CC)c1ccc(NC(=O)CCc2nnc3ccc(N4CCCCC4)nn23)c(C)c1`, for which the inhibition is 1.19%.

For the molecule `Cn1nccc1NC(=O)CC(CC(=O)O)c1ccccc1` (stereo not drawn), the inhibition was 4.64%.

Regarding `CC(Nc1ccc([N+](=O)[O-])cc1[N+](=O)[O-])c1ccccc1` (stereo not drawn), the inhibition is 4.73%.

Consider `O=C1C(=O)N(CCCO)C(c2ccccc2)/C1=C(\O)c1ccc(Br)cc1` (stereo not drawn), for which the inhibition is 2.68%.

As to `O=C(COC(=O)/C=C/c1cccc(Cl)c1)NCCc1ccccc1`, the inhibition was 20.5%.

`O=C(OCc1nc2ccccc2[nH]1)C1CCCCC1`: the inhibition is 59.9% (active).

With `C=CCN1C2CCCC1CC(NC(=S)Nc1cccc(OC)c1)C2` (stereo not drawn), the inhibition is 1.32%.

Regarding `C=CCOCCN(C)C1=NS(=O)(=O)c2ccccc21`, the inhibition was -9.33%.

As for `Cc1cnc(C)c(N2CCN(C(=O)C3CCC(=O)N(CCc4cccc(F)c4)C3)CC2)n1` (stereo not drawn), the inhibition was 6.98%.

For `CC1=NC2(CCCc3c2no[n+]3[O-])N(O)C1(C)C` (stereo not drawn), the inhibition is -4.68%.

On to `Cc1cc(=O)oc2c(C)c(OC(C)C(=O)NC3CCN(Cc4ccccc4)CC3)ccc12` (stereo not drawn), for which the inhibition was 1.42%.
